Screening data deposited in PubChem by National Center for Advancing Translational Sciences (NCATS).
This is a sample that favours compounds with a hit; in the whole collection about 1.5% have one here.
IL-2 act = IL-2 activation. activation, % (series mostly up to about 46 µM). actives 0.065% (n = 360,000). IL-2 activation reporter assay, cell-based qHTS; stimulated with anti-CD3/CD4/CD28 beads; in transgenic mouse T cells; in the data active = activation above about 50%; inconclusive = mostly about 30% to 49%; note: 0% is about no effect
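Unstimulated transgenic mouse T cells; 60-min compound exposure; bead-based TCR/CD4/CD28 stimulation; 18 h culture, 37 degrees C; dual fluorescence (EGFP, DsRed) plate cytometry.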
gsp ag = gsp mutant agonism; actives 0.13% (n = 340,000); Potency, µM (doses to about 76.9 µM), for the others: at the top dose activation (cAMP increase), most hits filed as activators; gsp mutant cells, cAMP HTRF, 30 min; active = well fitted activation curve with a large enough effect; inconclusive = small, poorly fitted or top-dose-only effect, or another doubt; inactive = no such curve, though single readings can be large or run the other way; cell line not stated here;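 note: phosphodiesterase inhibitor Ro 20-1724 added with compounds to block cAMP breakdown; potency is the fitted concentration of half-maximal effect; nearly all actives have a fitted effect of over 60% in size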
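Cells stably selected in G418 were plated at 2000/well, grown 16-24 hr, then given compounds in DMSO with the PDE inhibitor […] (300 uM solution added) for 30 min at 37C; cAMP was read by HTRF.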
gsp antagonist = antagonists of gsp mutant (McCune-Albright syndrome); gsp-mutant cells, cAMP HTRF, 30 min; Potency, µM (series often up to 76.9 µM), without a hit: at the highest dose activity change, negative = inhibition, hits mostly inhibitors; actives 0.4% (n = 340,000); AID 624288; calls by dose curve; cell line not stated here;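 note: intracellular cAMP measured with PDE inhibitor Ro 20-1724 present during compound exposure; potency is the fitted concentration of half-maximal effect; % is set by controls: 0 for no effect and ±100 for the full control effect; nearly all actives have a fitted effect of over 65% in size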
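G418-selected cells were plated in DMEM/10% FBS for 16-24 h at 37C, then treated with compounds plus the PDE inhibitor […] (300 uM solution added) for 30 min at 37C. Intracellular cAMP was measured by HTRF after 30 min lysis at room temperature.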
mIDH1 inhibitor = blocks human mutant IDH1 R132H enzyme; O75874; IDH1-R132H enzyme, NADPH consumption, diaphorase/resazurin fluorescence; Potency, µM (doses to about 76.6 µM), for the others: at the highest dose activity change, negative = inhibition, actives largely listed as inhibitors; actives 0.093% (n = 390,000); note: potency is the fitted concentration of half-maximal effect; % is set by controls: 0 for no effect and ±100 for the full control effect; nearly all actives have a fitted effect of over 65% in size
Target sequence (O75874 whole entry R132H, stated change not applied): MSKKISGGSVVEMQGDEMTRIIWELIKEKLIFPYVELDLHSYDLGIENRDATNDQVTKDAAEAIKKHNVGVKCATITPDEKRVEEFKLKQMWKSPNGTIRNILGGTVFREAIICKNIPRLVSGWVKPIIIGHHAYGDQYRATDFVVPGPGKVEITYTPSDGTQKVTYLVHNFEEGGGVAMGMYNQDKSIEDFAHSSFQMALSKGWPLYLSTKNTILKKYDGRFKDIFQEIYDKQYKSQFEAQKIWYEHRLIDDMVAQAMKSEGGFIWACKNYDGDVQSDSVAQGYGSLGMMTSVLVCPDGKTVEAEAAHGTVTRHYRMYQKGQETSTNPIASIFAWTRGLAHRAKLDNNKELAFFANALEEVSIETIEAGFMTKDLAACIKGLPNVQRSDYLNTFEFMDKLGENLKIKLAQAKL
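IDH1-R132H (0.5 ug/mL) preincubated 30 min with compound, then NADPH (0.016 mM) and alpha-KG (2 mM) added; 80 min at RT, pH 7.5. Remaining NADPH coupled via diaphorase/resazurin to fluorescence (540/590 nm); concentration-response curves normalized to no-enzyme control.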
BRCA1 expr act = activators of BRCA1 expression; MCF7-BRCA1-FFLuc reporter, luminescence, 48 h; response scale: scaled: vehicle 0%, 10 µM genistein 100%; Potency, µM (doses to about 46.1 µM), for inactives: at the highest dose activation, hits mostly activators; actives 1.1% (n = 380,000); AID 624202; note: potency is the fitted concentration of half-maximal effect; nearly all actives have a fitted effect of over 80% in size
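Luminescence from a BRCA1-driven firefly luciferase in MCF7 cells was the read-out, taken 15 min after substrate addition following 48 h compound exposure at 37 °C. Data were normalized to a 10 microM genistein control and DMSO vehicle.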
* marks the source's active call; other numbers are inactive results; ? = inconclusive; . = no result shown; [ ] = dose if it differs, or a comment. Unless noted, calls come from the whole dose curve; as a rule, active = well fitted curve in the direction sought with a large enough effect; inconclusive = small, poorly fitted or top-dose-only effect, or another doubt; inactive = no such curve, though single readings can be large; an effect the other way counts as inactive or inconclusive.

SMILES	IL-2 act	gsp ag	gsp antagonist	mIDH1 inhibitor	BRCA1 expr act
Cc1ccc(N=Nc2c(N)nn(-c3ccccc3)c2N)cc1	0	-3%	20%	-1%	17%
C/C(NC(=O)c1ccccc1F)=C1\C(=O)C[C@@H]2[C@H]1C2(C)C	-4	5%	-2%	10%	11µM*
O=C1[C@@H](Oc2ccccc2)[C@@H](c2cnc3ccccc3c2)N1c1ccccc1	-1	.	-8%	14%	-49%
O=C1c2ccccc2C(=O)c2c(NCc3cccnc3)cccc21	0	-33%	-11%	-6%	35%
NC(=O)c1sc2nc(-c3ccco3)ccc2c1N	-8	?	7%	3%	2.5µM*
Cc1ccc(NC(=O)c2ccc(C(C)(C)C)cc2)cc1[N+](=O)[O-]	2	-16%	1%	3%	8.9µM*
Fc1ccc(N=C2NN=C(c3cc(F)ccc3F)CS2)cc1	-5	-4%[15.4 µM]	9%	11µM*	-59%
COc1ccc(CNC(=O)c2cnn(-c3ccccc3)c2-n2cccc2)cc1OC	.	.	.	-2%	.
CCCCN(C)CCNC(=O)c1cc2cc3ccc(OC)cc3nc2o1	0	4%	5%	-3%	15%
COC(=O)c1ccc([C@H]2CC(=O)O2)cc1	0	.	-2%	19%	-10%
COc1cc(/C=N/N2CCN(c3ccccc3)CC2)cc(OC)c1OC(C)=O	1	-10%	32µM*	5%	1%
Cc1nc2sc3c(=O)[nH]nnc3c2c(C)c1Br	6	?	50µM*	1%	27%
CCOC(=O)c1sc(-c2ccccc2)nc1C	-3	1%[15.4 µM]	2%	17%	69%
Cc1ccc(S(=O)(=O)c2cc3c(=O)n4ccccc4nc3n(CCc3ccccc3)c2=N)cc1	?	-2%[15.4 µM]	-2%	4%	2%
CCOc1ccc(C(=S)NC2CCCCC2)cc1	0	26%	-12%	9%	10µM*
Nn1c(SCc2c(F)cccc2F)nnc1-c1ccccn1	2	-12%[15.4 µM]	14%	8%	5.6µM*
Cc1ccc(Nc2nc(N)nc(COC(=O)C3=COCCO3)n2)cc1	-1	13%	6%	0%	4µM*
CCOc1ccc(CNC(=O)c2ccccc2NC(=O)c2nsc3ccccc23)cc1	.	.	.	10%	.
COc1ccc(/C=N/Nc2ccccn2)c(OC)c1OC	-2	-10%[15.4 µM]	8%	7%	11µM*
O=S(=O)(c1ccc(NC(=S)N/N=C/c2ccc(N3CCOCC3)cc2)cc1)N1CCOCC1	1	-9%	-2%	0%	-1%
N=C1SCC(=O)N1c1nc(-c2ccccc2)cs1	1	-32%	-8%	2%	7.9µM*
Cc1ccc2nc(N(CCN3CCOCC3)C(=O)CCS(=O)(=O)c3ccccc3)sc2c1	-1	12%[15.4 µM]	-24%	0%	-10%
CC1CCN(C(=S)NCCc2ccccc2)CC1	1	8%	2%	-3%	7.1µM*
CC(=O)CC(c1ccccc1)S(=O)(=O)c1ccc(C)cc1 (configuration not stated)	0	3%	-15%	-4%	-3%
COc1ccc(C(C)=O)cc1CSc1nnc(Nc2ccccc2C)s1	-5	-46%	11µM*	14%	-15%
SMILES	IL-2 act	gsp ag	gsp antagonist	mIDH1 inhibitor	BRCA1 expr act
CC(C)Cn1nc(NC(=O)c2cccc(Cl)c2)c2cc3ccccc3nc21	.	.	.	8%	.
O=C(Nc1ccc(Cl)cc1)OCc1ccccn1	-3	-16%	14%	1%	3.5µM*
COc1ccc2c(C)c(CC(=O)NCc3ccc(C)cc3)c(=O)oc2c1OC	.	.	.	12%	.
Cc1ccc(-c2cc(C(=O)NCCc3ccccc3)c3ccccc3n2)cc1C	.	.	.	2%	.
CCOC(=O)c1cnc(-c2ccccc2)nc1N(C)C	-3	1%	-2%	3%	-49%
CCn1c(C)cc(/C=C2/NC(=O)N(c3ccccc3)C2=O)c1C	-1	-3%	-1%	-5%	60%
N#CCCn1nc(-c2ccc(Br)cc2)cc1Nc1ccccc1NC(=O)C(F)(F)F	-5	19%[15.4 µM]	32µM*	-7%	-37%
COc1ccc(-c2nn(-c3ccccc3)cc2CO)cc1	0	7%	-21%	5%	?
Cc1ccc(-n2ncc(C(=O)NCc3ccco3)c2C2CCN(C(=O)OC(C)(C)C)CC2)c(C)c1	.	.	.	-17%	.
Nc1nc(CSC(=S)N2CCCCC2)nc(Nc2ccccc2)n1	-2	11%[15.4 µM]	8%	1%	14µM*
COc1ccc(/C=N\Nc2ccccn2)c(OC)c1	0	9%	-6%	1%	?
O=C(NC1(C(F)(F)F)C(=O)Nc2c1c(=O)[nH]c(=O)n2CCc1ccccc1)c1ccc(Cl)cc1Cl (configuration not stated)	.	.	.	6%	10%
COc1ccc(NC(=O)Nc2nnc(C(C)C)s2)cc1	1	-15%	-12%	6%	10µM*
Cn1c(=O)c2sccc2n2c(CCCC(=O)NCc3ccc4c(c3)OCO4)nnc12	-3	35µM*	-1%	0%	3%
O=C(O)Cn1cc(/C=c2/sc3nc4ccccc4n3c2=O)c2ccccc21	166*	-14%[15.4 µM]	10%	0%	-9%
COC(=O)c1c(C)[nH]c(C(=O)OCc2ccc(F)cc2)c1C	0	-1%	-4%	4%	4.5µM*
COc1ccc(CN(Cc2ccccc2)C(=O)C2CC2)cc1COc1ccc(NC(C)=O)cc1	.	.	.	.	-5%
O=C(Nc1ccc2c(c1)OCO2)Nc1ccccn1	0	-2%	8%	6%	2.5µM*
CC1CC=C2C(C#N)=C(N)C(C#N)(C#N)C(c3cccs3)C2C1 (configuration not stated)	-2	-35%	-17%	21µM*	-29%
COc1ccc(N=Nc2c(N)nn(C)c2N)cc1	0	25%	?	4%	2.5µM*
CCOc1ccc(C2C=C(c3ccc(C)cc3)Nc3nnnn32)cc1 (configuration not stated)	21	11%	40µM*	-1%	-34%
c1ccc(Cc2nnc(-c3ccccc3)o2)cc1	-3	-11%	?	6%	-71%
Fc1ccc(-n2c(-c3ccc4c(c3)OCO4)n[nH]c2=S)cc1Cl	0	?	1%	-2%	-2%
Cc1ccc(-c2nc3ccc(Br)cn3c2Cc2cccc(F)c2)cc1	0	.	.	.	3.2µM*
CCC(C)S(=O)(=O)c1oc(-c2ccc(F)cc2)nc1S(=O)(=O)c1ccc(F)cc1 (configuration not stated)	.	.	.	6%	.
COc1ccc(-n2nc(C(=O)NCC(=O)N3CCCCCC3)c3ccccc3c2=O)c(OC)c1	1	-16%[15.4 µM]	6%	3%	11µM*
COc1cc(OC)cc(C(=O)Nc2nc3ccc(S(C)(=O)=O)cc3s2)c1	-2	-8%	-10%	-3%	5.6µM*
Cn1ncc2cc(NC(=S)NC(=O)c3ccccc3)ccc21	-2	-21%	40µM*	2%	?
